Test results reported in PubChem BioAssay (NCI).
Compounds without any hit were thinned out: in the full panel of roughly 83,000, 20% have a hit.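 Results are percent growth after 48 hours of single-concentration exposure. 100 means growth as in untreated cells, lower positive values show inhibition; negative values down to -100 show cell death.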 Calls of active or inactive are those of the source. How the source made its calls: active means growth percent below 10; inactive means the rest.

How the values were obtained:
Assay in all cases: NCI-60 one-dose screen, 48 h (100 = growth as untreated, 0 = no growth, -100 = all killed)
Conditions in all cases: 10 µM unless noted
RPMI-8226 leukemia = system: RPMI-8226 leukemia
OVCAR-8 ovarian = system: OVCAR-8 ovarian
OVCAR-5 ovarian = system: OVCAR-5 ovarian
OVCAR-4 ovarian = system: OVCAR-4 ovarian
SK-OV-3 ovarian = system: SK-OV-3 ovarian
IGROV1 ovarian = system: IGROV1 ovarian
HS 578T breast = system: HS 578T breast
NCI/ADR-RES ovarian = system: NCI/ADR-RES ovarian
T-47D breast = system: T-47D breast
BT-549 breast = system: BT-549 breast
MDA-MB-435 melanoma = system: MDA-MB-435 melanoma
SW-620 colon = system: SW-620 colon
MCF7 breast = system: MCF7 breast
HCT-116 colon = system: HCT-116 colon
HCC-2998 colon = system: HCC-2998 colon
KM12 colon = system: KM12 colon

Measured: growth

CS(=O)(=O)c1ccc2c(c1)c1c(n2C(=O)c2ccc(Cl)cc2)CCCC1
inactive: RPMI-8226 leukemia 15.4% | OVCAR-8 ovarian 35.3% | OVCAR-5 ovarian 50.3% | OVCAR-4 ovarian 66.4% | SK-OV-3 ovarian 90.3% | IGROV1 ovarian 46.2% | NCI/ADR-RES ovarian 25.7% | T-47D breast 18.1% | BT-549 breast 33% | SW-620 colon 13.6% | MCF7 breast 17.8% | HCT-116 colon 27.6% | HCC-2998 colon 59.9% | KM12 colon 29.8%
active: HS 578T breast -0.806% | MDA-MB-435 melanoma -24.3%

COc1ccc2c(c1)c(-c1nn3c(=O)cc(-c4ccccc4)nc3s1)cn2C
active: MDA-MB-435 melanoma -23.8%
inactive: RPMI-8226 leukemia 57.5% | OVCAR-8 ovarian 51% | OVCAR-5 ovarian 66% | OVCAR-4 ovarian 67.4% | SK-OV-3 ovarian 49.6% | IGROV1 ovarian 54.3% | HS 578T breast 27% | NCI/ADR-RES ovarian 27.8% | T-47D breast 16% | BT-549 breast 49.8% | SW-620 colon 28.1% | MCF7 breast 18.9% | HCT-116 colon 22.7% | HCC-2998 colon 75.2% | KM12 colon 44.7%

COc1cc2c3c(n(CCCN4CCC[C@H]4C(N)=O)c(=O)c2cc1OC)-c1cc2c(cc1C3=O)OCO2
active: RPMI-8226 leukemia -26.3% | OVCAR-8 ovarian -44.9% | SK-OV-3 ovarian -22.7% | NCI/ADR-RES ovarian 9.81% | T-47D breast -11.4% | MCF7 breast -0.242% | HCT-116 colon 5.37%
inactive: OVCAR-5 ovarian 26.6% | OVCAR-4 ovarian 21.7% | IGROV1 ovarian 33.7% | HS 578T breast 70.9% | BT-549 breast 27.3% | MDA-MB-435 melanoma 31.8% | SW-620 colon 19.7% | HCC-2998 colon 30.5% | KM12 colon 26.1%

Cc1ccccc1/C=C/c1nn2c(-c3ccoc3C)nnc2s1
inactive: RPMI-8226 leukemia 91.4% | OVCAR-8 ovarian 97.1% | OVCAR-5 ovarian 100% | OVCAR-4 ovarian 99.6% | SK-OV-3 ovarian 118% | IGROV1 ovarian 107% | HS 578T breast 111% | NCI/ADR-RES ovarian 93.7% | T-47D breast 90.5% | BT-549 breast 111% | MDA-MB-435 melanoma 96.3% | SW-620 colon 104% | MCF7 breast 83.9% | HCT-116 colon 106% | HCC-2998 colon 108% | KM12 colon 105%

O=S(=O)(Nc1ccc(-n2cnc3cc(-c4ccc(O)cc4)ccc32)cc1)C1CC1
inactive: RPMI-8226 leukemia 79.8% | OVCAR-8 ovarian 88.7% | OVCAR-5 ovarian 107% | OVCAR-4 ovarian 78.2% | SK-OV-3 ovarian 117% | IGROV1 ovarian 86% | HS 578T breast 95% | NCI/ADR-RES ovarian 94.2% | T-47D breast 72.9% | BT-549 breast 91.9% | MDA-MB-435 melanoma 87.7% | SW-620 colon 102% | MCF7 breast 73.9% | HCT-116 colon 92.7% | HCC-2998 colon 103% | KM12 colon 68.7%

Cc1ccc(-c2cc(-c3ccc(N(C)C)cc3)n3c(n2)nc2ccccc23)cc1
inactive: RPMI-8226 leukemia 36.2% | OVCAR-8 ovarian 54.2% | OVCAR-5 ovarian 109% | OVCAR-4 ovarian 60.9% | SK-OV-3 ovarian 81.3% | IGROV1 ovarian 86.2% | HS 578T breast 83% | NCI/ADR-RES ovarian 56.7% | BT-549 breast 82.2% | MDA-MB-435 melanoma 65.3% | SW-620 colon 80.1% | MCF7 breast 59.2% | HCT-116 colon 39.4% | HCC-2998 colon 80.3% | KM12 colon 78.4%
active: T-47D breast 6.32%

COc1ccc2c(C3=C(c4cn(C)c5ccccc45)C(=O)NC3=O)coc2c1
inactive: RPMI-8226 leukemia 11.6% | OVCAR-8 ovarian 41% | OVCAR-5 ovarian 43% | OVCAR-4 ovarian 79% | SK-OV-3 ovarian 47.6% | IGROV1 ovarian 47.2% | NCI/ADR-RES ovarian 25.1% | T-47D breast 44% | BT-549 breast 82.6% | SW-620 colon 39% | MCF7 breast 24.3% | HCT-116 colon 15.8% | HCC-2998 colon 28.2% | KM12 colon 32.1%
active: HS 578T breast 9.64% | MDA-MB-435 melanoma 6.58%

COC(=O)[C@@]1(C)CC[C@]2(C)CC[C@]3(C)C(=CC(=O)[C@@H]4[C@@]5(C)Cc6c(n(CC#CCN7CCN(C)CC7)c7ccccc67)C(C)(C)[C@@H]5CC[C@]43C)[C@@H]2C1
inactive: RPMI-8226 leukemia 69.5% | OVCAR-8 ovarian 93.8% | OVCAR-5 ovarian 86.7% | OVCAR-4 ovarian 89.7% | SK-OV-3 ovarian 122% | IGROV1 ovarian 89% | HS 578T breast 88.1% | NCI/ADR-RES ovarian 86.5% | T-47D breast 84.8% | BT-549 breast 90.5% | MDA-MB-435 melanoma 40.3% | HCC-2998 colon 94.8% | KM12 colon 52.8%
active: SW-620 colon -63.4% | MCF7 breast -32.4% | HCT-116 colon -28.7%

COc1ccc(-c2cc(-c3cccc4ccccc34)n3c(n2)nc2ccccc23)cc1
inactive: RPMI-8226 leukemia 32.7% | OVCAR-8 ovarian 42.1% | OVCAR-5 ovarian 81.1% | OVCAR-4 ovarian 64.8% | SK-OV-3 ovarian 58.4% | IGROV1 ovarian 48.7% | HS 578T breast 55% | NCI/ADR-RES ovarian 54.2% | T-47D breast 24.2% | BT-549 breast 69.9% | MDA-MB-435 melanoma 53.4% | SW-620 colon 40.6% | MCF7 breast 19.6% | HCT-116 colon 37.9% | HCC-2998 colon 88.3% | KM12 colon 62.4%

COc1cc2c3c(n(CCCNC4CCCC4)c(=O)c2cc1OC)-c1cc2c(cc1C3=O)OCO2
inactive: OVCAR-4 ovarian 71.9% | SK-OV-3 ovarian 80.7% | HS 578T breast 93.3% | NCI/ADR-RES ovarian 51.9% | T-47D breast 86% | BT-549 breast 74.8% | HCC-2998 colon 23.2% | KM12 colon 65.6%
active: RPMI-8226 leukemia -40.1% | OVCAR-8 ovarian -70.2% | OVCAR-5 ovarian -81.3% | IGROV1 ovarian -48.7% | MDA-MB-435 melanoma -49.6% | SW-620 colon -83.6% | MCF7 breast -74.8% | HCT-116 colon -90.9%

O=c1cc(-c2ccccc2)nc2sc(-c3c[nH]c4ccc(F)cc34)nn12
active: OVCAR-4 ovarian -14.1% | HS 578T breast -4.32%
inactive: RPMI-8226 leukemia 71.9% | OVCAR-8 ovarian 62% | OVCAR-5 ovarian 77.2% | SK-OV-3 ovarian 56.6% | IGROV1 ovarian 85.4% | NCI/ADR-RES ovarian 60.6% | T-47D breast 27.2% | BT-549 breast 56.7% | MDA-MB-435 melanoma 63.7% | SW-620 colon 60.9% | MCF7 breast 57.9% | HCT-116 colon 57.2% | HCC-2998 colon 83.4%

COc1ccc2c(C3=C(c4c[nH]c5ccccc45)C(=O)N(O)C3=O)coc2c1
inactive: RPMI-8226 leukemia 72.1% | OVCAR-8 ovarian 77.5% | OVCAR-5 ovarian 105% | OVCAR-4 ovarian 114% | SK-OV-3 ovarian 86.5% | IGROV1 ovarian 77.1% | HS 578T breast 96.4% | NCI/ADR-RES ovarian 99.5% | T-47D breast 40.6% | BT-549 breast 118% | MDA-MB-435 melanoma 107% | SW-620 colon 98.6% | MCF7 breast 44.5% | HCT-116 colon 93.1% | HCC-2998 colon 103% | KM12 colon 97.6%

c1cncc(-c2cn3nc(-c4c[nH]c5ccccc45)sc3n2)c1
inactive: RPMI-8226 leukemia 63.1% | OVCAR-8 ovarian 52.2% | OVCAR-5 ovarian 43.4% | OVCAR-4 ovarian 83.3% | SK-OV-3 ovarian 86.2% | IGROV1 ovarian 59.8% | HS 578T breast 57.8% | NCI/ADR-RES ovarian 18.3% | T-47D breast 69.7% | BT-549 breast 33.3% | SW-620 colon 28.6% | MCF7 breast 34.7% | HCT-116 colon 28.8% | HCC-2998 colon 59.1% | KM12 colon 26.6%
active: MDA-MB-435 melanoma -38%

CCNCCCn1c2c(c3cc(OC)c(OC)cc3c1=O)C(=O)c1cc(OC)cnc1-2
active: RPMI-8226 leukemia -34.9% | OVCAR-4 ovarian 6.87% | SK-OV-3 ovarian -32.1% | T-47D breast -0.933% | MCF7 breast 8.05% | HCT-116 colon 0.589%
inactive: OVCAR-8 ovarian 14.1% | OVCAR-5 ovarian 46.2% | IGROV1 ovarian 32.3% | HS 578T breast 80.2% | NCI/ADR-RES ovarian 26.9% | BT-549 breast 27.3% | MDA-MB-435 melanoma 38% | SW-620 colon 37.1% | HCC-2998 colon 43.4% | KM12 colon 45.4%

C=CCn1c(SCC(=O)Nc2cccc(C(=O)/C=C/c3cccc([N+](=O)[O-])c3)c2)nc2ccccc2c1=O
inactive: RPMI-8226 leukemia 17% | OVCAR-8 ovarian 94.2% | OVCAR-5 ovarian 92.5% | OVCAR-4 ovarian 92% | SK-OV-3 ovarian 116% | IGROV1 ovarian 96.8% | HS 578T breast 91.9% | NCI/ADR-RES ovarian 95.7% | T-47D breast 79.1% | BT-549 breast 111% | MDA-MB-435 melanoma 98.4% | SW-620 colon 62% | MCF7 breast 33.2% | HCC-2998 colon 101% | KM12 colon 104%
active: HCT-116 colon 8.94%

COc1ccc(-c2cc(-c3cccc4ccccc34)n3c(n2)nc2ccccc23)cc1OC
inactive: OVCAR-8 ovarian 34.3% | OVCAR-5 ovarian 52.2% | OVCAR-4 ovarian 71.9% | SK-OV-3 ovarian 35.3% | IGROV1 ovarian 52.3% | HS 578T breast 46.3% | NCI/ADR-RES ovarian 47.4% | T-47D breast 19.2% | BT-549 breast 34.6% | MDA-MB-435 melanoma 47.3% | SW-620 colon 29.8% | MCF7 breast 15.4% | HCT-116 colon 31.5% | HCC-2998 colon 72% | KM12 colon 68.1%
active: RPMI-8226 leukemia -18.4%

CC1(C)CC[C@]2(C(=O)N3CCCNCC3)CC[C@]3(C)C(=CC[C@@H]4[C@@]5(C)CCC(=O)C(C)(C)[C@@H]5CC[C@]43C)[C@H]2C1
inactive: RPMI-8226 leukemia 98.7% | OVCAR-8 ovarian 103% | OVCAR-5 ovarian 104% | OVCAR-4 ovarian 116% | SK-OV-3 ovarian 115% | IGROV1 ovarian 117% | HS 578T breast 106% | NCI/ADR-RES ovarian 100% | T-47D breast 100% | BT-549 breast 112% | MDA-MB-435 melanoma 112% | SW-620 colon 101% | MCF7 breast 93.6% | HCT-116 colon 103% | HCC-2998 colon 102%

CC1COc2c(N3CCN(C)CC3)c(F)cc3c(=O)c(C(=O)N/N=C/c4cc[nH]c4)cn1c23 (stereo unspecified)
active: SW-620 colon -46.4% | MCF7 breast -5.35% | HCT-116 colon -80.1%
inactive: RPMI-8226 leukemia 45.3% | OVCAR-8 ovarian 19.4% | OVCAR-5 ovarian 77.8% | OVCAR-4 ovarian 44.6% | SK-OV-3 ovarian 61.6% | IGROV1 ovarian 26.6% | HS 578T breast 67.5% | NCI/ADR-RES ovarian 94.2% | T-47D breast 47.2% | BT-549 breast 59.5% | MDA-MB-435 melanoma 12.2% | HCC-2998 colon 22.6% | KM12 colon 46.4%
